Our source for the AC50 and outcome values is PubChem BioAssay (EPA / NIEHS).

Where “and” joins values, the source holds several entries; their conditions need not be identical. Equal entries are not always repeated. Where a structure was tested more than once in an assay, its records may differ in their call. Calls of active or inactive are those of the source. The calls were made as follows: active = hit-call score of the fitted dose curve at least 0.9, where 1 is the maximum; inactive = score below 0.9.

The term AC50 denotes the concentration giving half of the maximal activity seen.

Read-out in this assay: Pselectin, SELP (gene 6403)
Briefly: BSK_4H_Pselectin: BioMAP Diversity Plus: 4H Assay for Pselectin Biomarker Activity (AID 2283026). Particulars: primary human endothelial cells (HUVEC); actives raise or lower the signal. How it is done:
BSK_4H is a cell-based, multiplexed-readout assay that uses umbilical vein endothelium, a human vascular primary cell, with measurements taken at 24 hours after chemical dosing in a 96-well plate.BSK_4H_Pselectin is an assay component measured in the BSK_4H assay. It measures P-Selectin antibody related to regulation of gene expression using ELISA technology.Data from the assay component BSK_4H_Pselectin was analyzed into 1 assay endpoint. This assay endpoint, BSK_4H_Pselectin, was analyzed with bidirectional fitting relative to DMSO as the negative control and baseline of activity. Using a type of binding reporter, gain or loss-of-signal activity can be used to understand changes in the signaling as they relate to the gene SELP. Furthermore, this assay endpoint can be referred to as a primary readout, because this assay has produced multiple assay endpoints where this one serves a signaling function. To generalize the intended target to other relatable targets, this assay endpoint is annotated to the cell adhesion molecules intended target family, where the subfamily is selectins.
The levels of cell surface (or secreted, indicated by the prefix "s") biomarker endpoints were measured by ELISA. Overt cytotoxicity to cells in confluent adherent cultures (all systems other than the BT system) was assessed by measuring total protein levels using sulforhodamine B (SRB) staining in parallel cultures at the time of biomarker measurements, indicated as SRB endpoints. For proliferation assays for adherent cell types, individual cell types are cultured at sub-confluence and relative cell numbers quantified by SRB staining at time points optimized for each system (48 h: 3C and CASM3C systems; 72 h: BT and HDF3CGF systems; 96 h: SAg system). SRB was performed by staining cells with 0.1% SRB after fixation with 10% TCA and reading wells at 560 nm.Viability and proliferation of PBMC (T cells) was quantified by Alamar Blue reduction for the SAg and BT systems. For PBMC viability (referred to as PBMC Cytotoxicity within the assay endpoint names), cells were plated (75,000/well in a 96-well plate) and then chemical samples added for 1 h before addition of activators, SEB and TSST-1 (20 ng/mL final concentration each). Cells were incubated for 90 h. Then, Alamar Blue (20 uL/well) (Invitrogen, Cat DAL1100) was added for 6 h, and the plates were read with a fluorescence microplate reader at 546/580 nm (excitation/emission). For PBMC proliferation, cells were plated and activated as above but incubated for only 16 h prior to addition of Alamar Blue. Plates were read after 6 h.
Consider `O=C(O)Cc1cc(I)c(Oc2cc(I)c(O)c(I)c2)c(I)c1`, for which the AC50 was 20.2 µM (active).

Take `CCc1nn(C2CCCCC2)c2cc(C3(C#N)CCC(C(=O)O)CC3)ccc12` (stereo not given): the AC50 is 4.25 µM (active).

In the case of `CC(O)CO` (stereo not given), the outcome was inactive.

As to `CC(=O)CC(C)(C)O`, the outcome was inactive.

As to `CC(C)CCCCCCOC(=O)CCCCC(=O)OCCCCCCC(C)C`, the outcome was inactive.

`Oc1cccc(O)c1`: the result was inactive.

In the case of `N#C[C@@H]1CC(F)(F)CN1C(=O)CNC1CC2CCC(C1)N2c1ncccn1` (stereo not given in full), the result was inactive.

`OCCC(F)(F)C(F)(F)C(F)(F)C(F)(F)C(F)(F)C(F)(F)F`: the outcome was inactive and the half-maximal activity concentration (AC50) is 46.8 µM (active).

Turning to `NC(=O)N1C(=O)C(C(=O)c2cc(Cl)cs2)c2cc(F)c(Cl)cc21` (stereo not given), the AC50 was 11.4 µM (active).

Take `COC(=O)CCCCC(=O)OC`: the outcome was inactive.

Take `c1ccc2c(c1)Cc1ccccc1-2`: the result was inactive.

`CCCCCCCCC(=O)O`: the outcome was inactive.

With `CCCOc1sc(C(=O)N2CCC(c3cc(CN)ccc3F)CC2)c(C)c1Br`, the half-maximal activity concentration (AC50) was 6.2 µM (active).

With `CCc1ccc(CCOc2ccc(CC3SC(=O)NC3=O)cc2)nc1` (stereo not given), the outcome was inactive.

Take `CC[C@H](C)[C@@H](C(=O)O)n1sc2ccccc2c1=O`: the result was inactive.

With `CN1CCC[C@H]1c1cccnc1`, the result was inactive.

As to `CCCCCCCCOC(=O)CCCCCCCCC(=O)OCCCCCCCC`, the result was inactive.

In the case of `OC1CCC(C2CCCCC2)CC1` (stereo not given), the result was inactive.

As to `CCN(CC)CCNc1ccc(CNC=O)c2sc3ccc(OC)cc3c(=O)c12`, the AC50 is 14.3 µM (active).

For the compound `CCCCC(CC)COC(=O)CCCCC(=O)OCc1ccccc1` (stereo not given), the result was inactive.

For the compound `FC(F)(I)C(F)(F)C(F)(F)C(F)(F)C(F)(F)C(F)(F)I`, the AC50 was 14.6 µM (active) [middle of 5 runs].

Take `CCCCOCCO`: the outcome was inactive.

With `NC(=O)N(O)[C@@H]1C=C[C@H](Oc2cccc(Oc3ccc(F)cc3)c2)C1`, the outcome was inactive.

On to `CCCCCCCCCCCCCCCS(=O)(=O)Oc1ccccc1`, for which the result was inactive.

Turning to `C#C[C@]1(O)CC[C@H]2[C@@H]3CCC4=CC(=O)CC[C@@H]4[C@H]3CC[C@@]21C`, the outcome was inactive.

`CC(C)(C)c1ccc(O)c(C(C)(C)C)c1`: the AC50 was 7.52 µM (active).

Consider `CCCCCCCCCCCCc1ccccc1S(=O)(=O)O`, for which the result was inactive.

With `CC(=O)NC1(c2cccc(F)c2)CCN(CC[C@@]2(c3ccc(Cl)c(Cl)c3)CN(c3ccccc3)C(=O)CO2)CC1`, the half-maximal activity concentration (AC50) was 20.4 µM (active).

Regarding `CN1CCN(c2ccccc2/C=C2\SCCN(c3ccc(Cl)c(Cl)c3)C2=O)CC1`, the concentration at half-maximal activity (AC50) is 6.28 µM (active).

As to `CN(C)C=O`, the outcome was inactive.

As for `ClC1=C(Cl)C(Cl)(Cl)C(Cl)=C1Cl`, the AC50 was 5.42 µM (active).

Turning to `Cc1oc(-c2ccccc2)nc1CCOc1ccc(C[C@H](Nc2ccccc2C(=O)c2ccccc2)C(=O)O)cc1`, the AC50 is 32.9 µM (active).

As to `OCCC(F)(F)C(F)(F)C(F)(F)C(F)(F)C(F)(F)C(F)(F)C(F)(F)C(F)(F)F`, the AC50 is 14.5 µM (active) and 13.5 µM (active); the result was inactive.

With `Oc1cc2ccccc2c2ccccc12`, the AC50 was 9.99 µM (active).

For `c1ccc2c(c1)ccc1ccccc12`, the outcome was inactive.

In the case of `O=C(O)c1ccccc1C(c1ccc(O)cc1)c1ccc(O)cc1`, the result was inactive.

On to `CCOC(=O)CC(O)(CC(=O)OCC)C(=O)OCC`, for which the result was inactive.

Take `NCC(F)(F)C(F)(F)C(F)(F)C(F)(F)C(F)(F)C(F)(F)C(F)(F)F`: the result was inactive.
